According to PubChem BioAssay (NCATS):
Records with an inconclusive call do not appear. Entries that show only a call come without a potency. The source made the active and inactive calls. The call rests on the fitted dose curve; in most records, active means well fitted inhibition curve with a large enough effect; inconclusive means small, poorly fitted or top-dose-only effect; inactive means flat fitted curve, though single readings scatter.

test system: CP191; assay: qHTS profiling for inhibitors of Plasmodium falciparum proliferation (AID 504749); further: nearly all actives have a fitted effect of over 60% in size; conditions: P. falciparum in erythrocytes, SYBR Green DNA, 72 h; series mostly up to 28.7 µM
Summary of the method: (§1)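 SYBR Green fluorescence of parasite DNA, read after lysis and overnight dark incubation, measured growth over 72 h in erythrocyte culture at 0.3% parasitemia and 2.5% hematocrit. Data normalised to DMSO and 0.29 uM artemisinin, with plate-drift correction.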
Potency means the concentration at half of the fitted maximal effect.

| SMILES | Potency |
| --- | --- |
| CCCN1CCC[C@H](c2cccc(O)c2)C1 | inactive |
| C[C@]12CCC(=O)C(O)=C1CC[C@@H]1[C@H]3CCC(=O)[C@@]3(C)CC[C@@H]12 | inactive |
| O=C(O)COc1ccccc1 | inactive |
| O=[N+]([O-])c1ccc([As](=O)(O)O)cc1 | 6.31 µM (active) |
| O=C(O)C(Cl)Cl | inactive |
| Cc1cc(O)ccc1Cl | inactive |
| CN(C)[C@@H]1C(=O)C(C(N)=O)=C(O)[C@@]2(O)C(=O)C3=C(O)c4c(O)cccc4[C@@](C)(O)[C@H]3[C@H](O)[C@@H]12 | inactive |
| COC(=O)[C@@H](N)CCCN=C(N)N[N+](=O)[O-] | inactive |
| CN1C2CCC1CC(OC(=O)c1cc(Cl)cc(Cl)c1)C2 (stereo not drawn) | inactive |
| CN[C@@H]1C[C@@H](c2ccc(Cl)c(Cl)c2)c2ccccc21 | inactive |
| CCCCc1ccc(C(=O)O)nc1 | inactive |
| Cc1ccc(Cl)c(O)c1 | inactive |
| CC(C)NC(C)Cc1ccc(I)cc1 (stereo not drawn) | inactive |
| CC(=O)[O][Hg][c]1ccccc1 | 8.91 µM (active) |
| C=CCN1CC[C@]23CCCCC2[C@H]1Cc1ccc(O)cc13 (stereo partly drawn) | inactive |
| NC(=O)CN1CC(O)CC1=O (stereo not drawn) | inactive |
| C1CCC(NC2CCCCC2)CC1 | inactive |
| C#CC1(O)CCC2C3CCC4=CC(=O)CCC4(C)C3CCC21C (stereo not drawn) | inactive |
| CC[N+]1(CCOC(=O)C(O)(c2ccccc2)c2ccccc2)CCCCC1 | inactive |
| CCCCCCCCCC(CC)c1ccc(S(=O)(=O)O)cc1 (stereo not drawn) | inactive |
| NC1=NC(=O)N2CC12 (stereo not drawn) | inactive |

test system: CP192; assay: as above; conditions: P. falciparum in erythrocytes, SYBR Green DNA, 72 h; series mostly up to 28.7 µM
Summary of the method: as §1

| SMILES | Potency |
| --- | --- |
| CCCN1CCC[C@H](c2cccc(O)c2)C1 | inactive |
| C[C@]12CCC(=O)C(O)=C1CC[C@@H]1[C@H]3CCC(=O)[C@@]3(C)CC[C@@H]12 | inactive |
| O=C(O)COc1ccccc1 | inactive |
| O=C(O)C(Cl)Cl | inactive |
| Cc1cc(O)ccc1Cl | inactive |
| CN(C)[C@@H]1C(=O)C(C(N)=O)=C(O)[C@@]2(O)C(=O)C3=C(O)c4c(O)cccc4[C@@](C)(O)[C@H]3[C@H](O)[C@@H]12 | inactive |
| CC(=O)OCC1=C(C(=O)O)N2C(=O)[C@@H](N)[C@@H]2SC1 | inactive |
| COC(=O)[C@@H](N)CCCN=C(N)N[N+](=O)[O-] | inactive |
| c1ccc(C2(c3ccccc3)CC2C2=NCCN2)cc1 (stereo not drawn) | inactive |
| CN1C2CCC1CC(OC(=O)c1cc(Cl)cc(Cl)c1)C2 (stereo not drawn) | inactive |
| CN[C@@H]1C[C@@H](c2ccc(Cl)c(Cl)c2)c2ccccc21 | inactive |
| CCCCc1ccc(C(=O)O)nc1 | inactive |
| Cc1ccc(Cl)c(O)c1 | inactive |
| CC(C)NC(C)Cc1ccc(I)cc1 (stereo not drawn) | inactive |
| COC(=O)c1cncn1C(C)c1ccccc1 (stereo not drawn) | inactive |
| CC(=O)[O][Hg][c]1ccccc1 | 9.53 µM (active) |
| C=CCN1CC[C@]23CCCCC2[C@H]1Cc1ccc(O)cc13 (stereo partly drawn) | inactive |
| NC(=O)CN1CC(O)CC1=O (stereo not drawn) | inactive |
| C1CCC(NC2CCCCC2)CC1 | inactive |
| C#CC1(O)CCC2C3CCC4=CC(=O)CCC4(C)C3CCC21C (stereo not drawn) | inactive |
| CC[N+]1(CCOC(=O)C(O)(c2ccccc2)c2ccccc2)CCCCC1 | inactive |
| CCCCCCCCCC(CC)c1ccc(S(=O)(=O)O)cc1 (stereo not drawn) | inactive |
| NC1=NC(=O)N2CC12 (stereo not drawn) | inactive |

test system: CP194; assay: as above; conditions: P. falciparum in erythrocytes, SYBR Green DNA, 72 h; series mostly up to 28.7 µM
Summary of the method: as §1

| SMILES | Potency |
| --- | --- |
| CCCN1CCC[C@H](c2cccc(O)c2)C1 | inactive |
| C[C@]12CCC(=O)C(O)=C1CC[C@@H]1[C@H]3CCC(=O)[C@@]3(C)CC[C@@H]12 | inactive |
| O=C(O)COc1ccccc1 | inactive |
| O=[N+]([O-])c1ccc([As](=O)(O)O)cc1 | 13.5 µM (active) |
| O=C(O)C(Cl)Cl | inactive |
| Cc1cc(O)ccc1Cl | inactive |
| CN(C)[C@@H]1C(=O)C(C(N)=O)=C(O)[C@@]2(O)C(=O)C3=C(O)c4c(O)cccc4[C@@](C)(O)[C@H]3[C@H](O)[C@@H]12 | inactive |
| CC(=O)OCC1=C(C(=O)O)N2C(=O)[C@@H](N)[C@@H]2SC1 | inactive |
| COC(=O)[C@@H](N)CCCN=C(N)N[N+](=O)[O-] | inactive |
| c1ccc(C2(c3ccccc3)CC2C2=NCCN2)cc1 (stereo not drawn) | inactive |
| CN1C2CCC1CC(OC(=O)c1cc(Cl)cc(Cl)c1)C2 (stereo not drawn) | inactive |
| CCCCc1ccc(C(=O)O)nc1 | inactive |
| Cc1ccc(Cl)c(O)c1 | inactive |
| CC(C)NC(C)Cc1ccc(I)cc1 (stereo not drawn) | inactive |
| COC(=O)c1cncn1C(C)c1ccccc1 (stereo not drawn) | inactive |
| CC(=O)[O][Hg][c]1ccccc1 | 9.53 µM (active) |
| C=CCN1CC[C@]23CCCCC2[C@H]1Cc1ccc(O)cc13 (stereo partly drawn) | inactive |
| NC(=O)CN1CC(O)CC1=O (stereo not drawn) | inactive |
| C1CCC(NC2CCCCC2)CC1 | inactive |
| C#CC1(O)CCC2C3CCC4=CC(=O)CCC4(C)C3CCC21C (stereo not drawn) | inactive |
| CC[N+]1(CCOC(=O)C(O)(c2ccccc2)c2ccccc2)CCCCC1 | inactive |
| CCCCCCCCCC(CC)c1ccc(S(=O)(=O)O)cc1 (stereo not drawn) | inactive |

test system: CP201; assay: as above; conditions: P. falciparum in erythrocytes, SYBR Green DNA, 72 h; series mostly up to 28.7 µM
Summary of the method: as §1

| SMILES | outcome |
| --- | --- |
| CCCN1CCC[C@H](c2cccc(O)c2)C1 | inactive |
| C[C@]12CCC(=O)C(O)=C1CC[C@@H]1[C@H]3CCC(=O)[C@@]3(C)CC[C@@H]12 | inactive |
| O=C(O)COc1ccccc1 | inactive |
| O=C(O)C(Cl)Cl | inactive |
| Cc1cc(O)ccc1Cl | inactive |
| CN(C)[C@@H]1C(=O)C(C(N)=O)=C(O)[C@@]2(O)C(=O)C3=C(O)c4c(O)cccc4[C@@](C)(O)[C@H]3[C@H](O)[C@@H]12 | inactive |
| CC(=O)OCC1=C(C(=O)O)N2C(=O)[C@@H](N)[C@@H]2SC1 | inactive |
| COC(=O)[C@@H](N)CCCN=C(N)N[N+](=O)[O-] | inactive |
| c1ccc(C2(c3ccccc3)CC2C2=NCCN2)cc1 (stereo not drawn) | inactive |
| CN1C2CCC1CC(OC(=O)c1cc(Cl)cc(Cl)c1)C2 (stereo not drawn) | inactive |
| CN[C@@H]1C[C@@H](c2ccc(Cl)c(Cl)c2)c2ccccc21 | inactive |
| CCCCc1ccc(C(=O)O)nc1 | inactive |
| Cc1ccc(Cl)c(O)c1 | inactive |
| CC(C)NC(C)Cc1ccc(I)cc1 (stereo not drawn) | inactive |
| COC(=O)c1cncn1C(C)c1ccccc1 (stereo not drawn) | inactive |
| C=CCN1CC[C@]23CCCCC2[C@H]1Cc1ccc(O)cc13 (stereo partly drawn) | inactive |
| NC(=O)CN1CC(O)CC1=O (stereo not drawn) | inactive |
| C1CCC(NC2CCCCC2)CC1 | inactive |
| C#CC1(O)CCC2C3CCC4=CC(=O)CCC4(C)C3CCC21C (stereo not drawn) | inactive |
| CC[N+]1(CCOC(=O)C(O)(c2ccccc2)c2ccccc2)CCCCC1 | inactive |
| CCCCCCCCCC(CC)c1ccc(S(=O)(=O)O)cc1 (stereo not drawn) | inactive |
| NC1=NC(=O)N2CC12 (stereo not drawn) | inactive |
